The values below come from PubChem BioAssay AID489039 (National Center for Advancing Translational Sciences (NCATS), 2010).

The structures appear in SMILES notation. Results filed as inconclusive are left out. Calls of active or inactive are those of the source. Calls come from the whole dose curve; as a rule, active = well fitted inhibition curve with a large enough effect; inconclusive = small, poorly fitted or top-dose-only effect, or effect the other way; inactive = no such curve, though single readings can be large or run the other way.

The target of the assay is Nuclear receptor ROR-alpha (Homo sapiens) (UniProt P35398). The experiment in a line: ROR alpha selectivity assay for inhibitors of ROR gamma transcriptional activity. Particulars: Drosophila S2 Gal4-RORalpha UAS-luciferase, 20 h; series mostly up to 92.2 µM. An excerpt:
NIH Molecular Libraries Probe Production Network [MLPCN] NIH Chemical Genomics Center [NCGC] MLPCN Grant: R03 DA026211-01 Assay Provider: Dan Littman, New York University Assay Overview: The retinoic acid-related orphan receptor (ROR) gamma is a transcription factor that has a central role in the differentiation of Th17 cells, a subset of T helper cells that secrete the inflammatory cytokines IL-17A, IL-17F, and IL-22. Th17 cells have been implicated in graft versus host disease, autoimmune disease and asthma. RORgamma is induced in naive T helper cells in the presence of TGF-beta combined with IL-6, IL-21, or IL-23, and thereafter directs the expression of the Th17 lineage cytokines. To identify nonselective inhibitors, a Drosophila Schneider cell line was stably transfected with two vectors: a gene expressing a fusion of the Gal4 DNA binding domain and the transactivation domain of the ROR alpha, under the control of the metallothionine promoter and a Photinus luciferase reporter regulated by the Gal4 binding site enhancer, UAS. […] Small molecule inhibitors that inhibit RORgamma and RORalpha, or components common to both, will be active in both assays and thus scored as nonselective.
Assay Protocol Summary: For screening, 600 cells in 4 uL/well were dispensed into white solid 1536-well plates (Grenier) using a solenoid-based dispenser. Following transfer of 23 nL compound or DMSO vehicle by a pin tool, the plates were incubated 1 hr at ambient temperature, and 1 uL/well copper sulfate (700 uM final concentration) was added. The plates were centrifuged 15 s at 1000 RPM and incubated 20 hr at ambient temperature. After addition of 1.5 uL Photinus luciferase detection reagent, the plates were incubated 10 min at ambient temperature and then read by an ViewLux (Perkin Elmer) to detect luminescence.
Regarding `Cc1cc(C)n(-c2nc(SCC(=O)O)c3c4c(sc3n2)CCCC4)n1`, the Potency is 18.2 µM (active).

In the case of `COc1cc(O)c(C(CC(=O)N2CCCCC2)c2ccc3c(c2)OCO3)c(OC)c1` (stereo not given), the Potency entry was “inactive”.

`O=C(/C=C/c1ccc(S(=O)(=O)N2CCOCC2)cc1)NC(=S)Nc1ccc(N2CCOCC2)cc1`: the Potency was 14.4 µM (active).

Turning to `COc1cc(O)c(C(CC(=O)N2CCCC(C)C2)c2ccccc2OC)c(OC)c1` (stereo not given), the Potency result was “inactive”.

Take `COc1cc(O)c(C(CC(=O)N2CCC(c3ccccc3)CC2)c2ccc3c(c2)OCO3)c(OC)c1` (stereo not given): the Potency entry was “inactive”.

As for `O=C(NC(=S)Nc1nc(-c2ccccc2)cs1)c1cccnc1`, the Potency was 32.3 µM (active).

For `CCOC(=O)C1CCN(CC(=O)Nc2cc(C)nn2-c2nc3ccccc3s2)CC1`, the Potency is 20.4 µM (active).

With `CCOC(=O)Cn1c(CN2CCc3ccccc3C2)nc2c1c(=O)n(C)c(=O)n2C`, the Potency was 16.2 µM (active).

For `COc1cc(O)c(C(CC(=O)N2CCCC2)c2ccc3c(c2)OCO3)c(OC)c1` (stereo not given), the Potency result was “inactive”.

Regarding `COc1ccc(-c2c[n+]3c(n2-c2ccc(C)cc2)CCCCC3)cc1`, the Potency was 10.2 µM (active).

For `Cc1cccc(C(CC(=O)NCc2ccco2)c2ccccc2)c1O` (stereo not given), the Potency entry is “inactive”.

For the compound `COc1cc(O)c(C(CC(=O)N2CCCC(C)C2)c2ccc(-c3ccccc3)cc2)c(OC)c1` (stereo not given), the Potency entry was “inactive”.

`CC1CCCN(C(=O)CC(c2ccc3c(c2)OCO3)c2cc(C(C)C)ccc2O)C1` (stereo not given): the Potency entry is “inactive”.

Regarding `CCNC(=O)CCc1nc(-c2ccc(C(C)(C)C)cc2)no1`, the Potency is 0.162 µM (active).

`O=C(CCCN1C(=O)/C(=C/c2ccccc2Cl)SC1=S)Nc1cccnc1`: the Potency is 1.82 µM (active).

Consider `COCC1CCCCN1C(=O)c1cc(COc2ccc3ncccc3c2)on1` (stereo not given), for which the Potency is 14.4 µM (active).

Take `C[C@@H]1[C@H](C)CC[C@]2(C(=O)O)CC[C@]3(C)C(=CC[C@@H]4[C@@]5(C)CC[C@H](O)C(C)(C)[C@H]5CC[C@]43C)[C@@H]12`: the Potency was 18.2 µM (active).

`COc1ccc2nc(NNC(=O)COc3ccccc3)sc2c1`: the Potency was 6.45 µM (active).

In the case of `COc1cc(O)c(C(CC(=O)NC2CCCc3ccccc32)c2ccc3c(c2)OCO3)c(OC)c1` (stereo not given), the Potency result is “inactive”.

`COc1cc(O)c(C(CC(=O)N2CCCC(CN3CCCCC3)C2)c2ccc3c(c2)OCO3)c(OC)c1` (stereo not given): the Potency result was “inactive”.
